Compound activity (PubChem BioAssay)
Hits are enriched below; roughly 1% of the tested compounds scored in any of these assays.
IP6K1 inhibitor – IP6K1 kinase inhibition; Q92551; IP6K1 kinase, ADP-Glo luminescence, 2 h; stronger effect = lower value; activity change, % (series mostly up to about 58 µM); actives 0.81% (n = 140,000); AID 1645851; in the data active = activity change below about -25%
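ADP-Glo luminescence measures ADP made by human IP6K1 during a 2 h RT reaction with ATP/IP6 (mix at 1.3 mM/130 uM); top library doses 57.5 and 19.1 uM final.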
HEK293 viab – counter-screen for SNCA expression inhibitors: cell viability | Potency, µM (doses to about 57.1 µM), most hits filed as cytotoxic | AID 1671193 | actives 0.12% (n = 150,000) | HEK-293-SNCA-luc viability, GF-AFC fluorescence, 24 h; also: nearly all actives have a fitted effect of over 30% in size
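HEK-293-SNCA-luc cells (1500/well) plated 24 h, then exposed 24 h to a dilution series; GF-AFC added 30 min at 37C, fluorescence 405/540 nm; normalised to medium-only and DMSO wells, Hill fit.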
SNCA expr inh – reduces expression of the alpha-synuclein gene; HEK-293 SNCA-luciferase knock-in, luminescence, 24 h; Potency, µM (top dose mostly 57.2 µM), actives largely listed as inhibitors; actives 0.17% (n = 140,000); AID 1671194; also: nearly all actives have a fitted effect of over 45% in size
GPT2 inh – blocks human glutamate pyruvate transaminase 2. Q8TD30. Recombinant GPT2, coupled pyruvate oxidase/HRP Amplex Red fluorescence. Potency, µM (titrated, usually from 57.7 µM), usual class: inhibitors. actives 0.25% (n = 100,000). AID 1671188; also: nearly all actives have a fitted effect of over 60% in size
Target sequence (Q8TD30 whole entry, looked up): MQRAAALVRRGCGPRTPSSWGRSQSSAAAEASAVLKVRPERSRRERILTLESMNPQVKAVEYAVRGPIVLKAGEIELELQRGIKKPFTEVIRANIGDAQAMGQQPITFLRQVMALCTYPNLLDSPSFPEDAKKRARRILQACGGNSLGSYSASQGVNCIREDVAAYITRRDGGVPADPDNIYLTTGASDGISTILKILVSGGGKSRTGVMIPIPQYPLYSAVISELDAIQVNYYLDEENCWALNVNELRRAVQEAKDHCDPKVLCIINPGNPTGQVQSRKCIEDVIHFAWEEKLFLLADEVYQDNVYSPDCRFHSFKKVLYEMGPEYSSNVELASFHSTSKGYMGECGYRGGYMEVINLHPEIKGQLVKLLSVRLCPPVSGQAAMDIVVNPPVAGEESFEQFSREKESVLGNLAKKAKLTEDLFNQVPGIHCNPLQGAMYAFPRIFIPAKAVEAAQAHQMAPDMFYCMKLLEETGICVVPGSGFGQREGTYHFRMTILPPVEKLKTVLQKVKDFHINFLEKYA
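Inhibition is scored from Amplex Red fluorescence generated when pyruvate oxidase and HRP act on pyruvate released by GPT2. Reactions contain 10ng/uL enzyme, 250uM a-KG and 2mM L-alanine and run 30 min at room temperature.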
A number is an active result; 0 = inactive; ? = inconclusive; - = no result shown; ! = not active in a repeat; [ ] = another dose, or the depositor's remark. Unless noted, calls follow the shape of the dose curve; as a rule, active = well fitted curve in the direction sought with a large enough effect; inconclusive = small, poorly fitted or top-dose-only effect, or another doubt; inactive = no such curve, though single readings can be large; an effect the other way counts as inactive or inconclusive.

SMILES	IP6K1 inhibitor	HEK293 viab	SNCA expr inh	GPT2 inh
NC[C@@H]1O[C@H](c2ccccc2)Cc2c1ccc(O)c2O	-	0	0	20µM
Cn1c(=O)n(-c2ccc3c(c2)OCO3)c2nc(-c3ccc(Cl)cc3)nc(C(N)=O)c21	0	0	31.6µM	-
CNC(=O)c1ccccc1Nc1nc(Nc2ccc(N3CCNCC3)cc2)ncc1Cl	0	0	-	0
O=C(Cc1ccccc1)Nc1sc2c(c1C(=O)Nc1ccccc1Cl)CCCCC2	0	0	0	-
COc1ccc(N2CCN(S(=O)(=O)CCNC(=O)Cc3ccc(-c4ccccc4)cc3)CC2)cc1	-27.5	0	0	-
CN(C)C(=O)COC(=O)c1cc(-c2ccc(C3CCNCC3)cc2)c2ccc(-c3ccc(C(F)(F)F)cc3)cc2c1	0	30µM	-	0
COC(=O)[C@]12CCC(C)(C)C[C@@H]1[C@@H]1C(=O)C=C3[C@@]4(C)C=C(C#N)C(=O)C(C)(C)[C@@H]4CC[C@@]3(C)[C@]1(C)CC2	-	13.6µM	8.57µM	0
CCC(C)S(=O)(=O)c1oc(-c2cccs2)nc1S(=O)(=O)c1ccccc1 (stereo unspecified)	0	2.82µM	?	-
O=C(N[C@@H]1CN(C(=O)Nc2cccc(C(F)(F)F)c2)CCC[C@H]1O)c1ccc(OCc2ccccc2)cc1	0	?	?	0
CCc1nn(CC(=O)N2CCN(c3cccc(Cl)c3)CC2)c(=O)c2cc3sccc3n12	0	0	?	-
Cc1ccc2c(=O)cc(C(=O)Nc3ccc(S(=O)(=O)N4CCCCC4)cc3)oc2c1C	0	0	0	-
CS(=O)c1ccc(-c2nc(-c3ccc(F)cc3)c(-c3ccncc3)[nH]2)cc1 (stereo unspecified)	0	0	12.4µM	0
O=C(CN1C(=O)COc2ccc(S(=O)(=O)N3CCCCCC3)cc21)Nc1cccc(Cl)c1	0	?	10µM	-
O=C(C1CC1)N1CCCN(c2ccnc3ccnn23)CC1	0	0	0	0
COc1ccc(Nc2cc3c(cn2)CN(Cc2ccncc2)CCN3)cn1	0	0	0	0
c1cc(-c2cnn3cc(-c4ccc(N5CCNCC5)cc4)cnc23)c2cccnc2c1	0	23.8µM	-	0
CC1=C(CO)C(=O)O[C@@H]([C@@H](C)[C@H]2CC[C@H]3[C@@H]4C[C@H]5O[C@]56[C@@H](O)C=CC(=O)[C@]6(C)[C@@H]4CC[C@]23C)C1	-	6.8µM	3µM	0
Cc1ccc(C(=O)N(CCCN)C(c2oc3cc(Cl)ccc3c(=O)c2Cc2ccccc2)C(C)C)cc1 (stereo unspecified)	0	30µM	-	0
COc1ccc(CNc2ncnc3c2CN(C2CCNC2)C(=O)CN3C)cc1OC (stereo unspecified)	0	0	0	0
Cc1ccc(S(=O)(=O)c2[nH]c(-c3ccccc3)nc2SCC(N)=O)cc1	0	0	0	-
Cc1ccc(-c2nc(CNC(=O)C(C)CN)[nH]c2-c2ccccn2)cc1 (stereo unspecified)	0	0	0	0
Cc1cc(Nc2cc(N3CCN(C)CC3)nc(/C=C/c3ccccc3)n2)n[nH]1	0	30µM	-	0
C=C1C(=O)O[C@@H]2[C@H]1CC(=O)[C@H](C)[C@@](O)(C(=O)/C=C/C)[C@H]2OC(=O)C(C)CC (stereo partly specified)	0	9.3µM	-	0
COC1=C(OC)C(=O)c2ccccc2C1=O	-	0	?	2.8µM
Cc1nnsc1C(=O)Oc1ccc(C#N)cc1	0	0	0	-
SMILES	IP6K1 inhibitor	HEK293 viab	SNCA expr inh	GPT2 inh
CC(C)c1nn(-c2c(Cl)cccc2Cl)c2nc(Cc3ccc(OCCO)cc3)[nH]c(=O)c12	0	?	0.19µM	0
CN(C)C(=O)C1CCCN1c1nccc(Nc2ccccc2F)n1 (stereo unspecified)	0	0[12.5 µM]	0	0
Cc1c(Cl)cccc1NC(=O)NCc1c(-n2cccc2)sc2c1CCCC2	0	0	0	-
CC(C)(C)C(=O)N1CCCC(C(=O)N2CCC3(CC2)CC(=O)Nc2ccccc2O3)C1 (stereo unspecified)	0	0	0	0
O=C(CCS(=O)(=O)c1nc(-c2cccs2)cc(C(F)(F)F)n1)Nc1ccc(OC(F)(F)F)cc1	-58	0	0	-
Fc1ccc(-c2nc(-c3c(F)cccc3F)[nH]c2-c2ccncc2)cc1	0	0	-	0
C=CC(=O)Nc1cccc(Nc2nc(NC3CCC(N(C)C)CC3)nc3c2ncn3C(C)C)c1 (stereo unspecified)	-	?	3.04µM	0
COC(=O)[C@@H]1CCCN1c1ccc(-c2nc(-c3ccccc3F)no2)cn1	0	0	11.2µM	0
CC(C)CS(=O)(=O)c1oc(-c2ccc(F)cc2)nc1S(=O)(=O)c1ccccc1	0	4.47µM	?	-
CC(=O)N1CCOc2ccc(CCC(=O)NC(C)Cn3ccc(C)n3)cc2C1 (stereo unspecified)	0	0[12.5 µM]	20µM	0
COc1cccc2c1C(=O)c1c(O)c3c(c(O)c1C2=O)C[C@@](O)(C(=O)CO)C[C@@H]3O[C@H]1C[C@H](N)[C@H](OC2CCCCO2)[C@H](C)O1 (stereo partly specified)	-	0	?	3.06µM
CCCOc1ccc(C2=NC(c3ccncc3)=Nc3ccc(C)cc3N2)cc1	0	0	0	-
CC(=O)NCc1nnc2n1C(C(=O)Nc1ccc(F)cc1)CC2 (stereo unspecified)	0	0[12.5 µM]	0	0
Cc1ccc(N)cc1O	0	0	0	11.2µM
CNC(=O)c1cc(C2CC2)nc2onc(C3CCCN(C(=O)c4ccc(C)cc4)C3)c12 (stereo unspecified)	0	-	-	-
Cc1ccc(-c2cc(C(=O)NC3CC3)nn3cnnc23)cc1	0	0	0	0
Cc1nn(-c2ccccc2)c2c1C(C(C)C)N(C1CCN(C(=O)Nc3ccc(Cl)cc3)CC1)C2=O (stereo unspecified)	0	-	-	-
O=C(NCc1ccccc1)c1nc2sccn2c1-c1ccccc1	0	0	0	0
Cc1ccc(OCCSc2nc3ccccc3n2CC(=O)N2CCCCC2)c(C)c1	0	14µM	0	-
COc1ccc(CCNC(=O)c2cc3c(-c4ccccc4F)nn(C)c3s2)c(OC)c1	0	0	0	-
COc1ccc(-c2[nH]nc3ncc(-c4cccnc4)nc23)cc1F	0	?	2.82µM	0
CO[C@@]12[C@H](COC(N)=O)C3=C(C(=O)C(C)=C(N)C3=O)N1C[C@@H]1N[C@@H]12	0	0	?	14µM!
Cn1ncc2c(C(=O)NCCCc3ccccc3)cc(-c3ccccc3C(F)(F)F)nc21	0	-	-	-
COCCn1c2c([n+](Cc3cnccn3)c1C)C(=O)c1ccccc1C2=O	-	0.076µM	0.096µM	0.15µM
CC[C@@H]1C(=O)N(C)c2cnc(Nc3ccc(C(=O)NC4CCC(N5CCN(CC6CC6)CC5)CC4)cc3OC)nc2N1C(C)C (stereo partly specified)	0	30µM!	0	0
O=C(c1ccc(OCCN2CCCCC2)cc1)c1c(-c2ccc(O)cc2)sc2cc(O)ccc12	0	?	0	8.9µM!
CCCCCCCCCCCCCC(=O)N[C@H](CO)[C@H](O)c1ccc([N+](=O)[O-])cc1	-	0	9.61µM	0
O=C(NCCn1cccc1-c1nc(-c2ccc3c(c2)OCO3)no1)c1ccc(Cl)cc1	0	0	0	0
O=C(O)Cc1cccc(OCCCN(Cc2cccc(C(F)(F)F)c2Cl)CC(c2ccccc2)c2ccccc2)c1	-	0	0	24.3µM
